Assay outcomes (PubChem BioAssay)
The entries come from a sample that favours hits as a whole.
STK33 kin inh – inhibitors of human STK33 kinase; Q9BYT3; ADP-Glo luminescence, MBP substrate; inhibition, % at 12.5 µM; hit rate 0.44% among 27,000; AID 2322; in the data active = inhibition above about 20%; inconclusive = no clear call, values can overlap the other calls
Target sequence (Q9BYT3 whole entry, looked up): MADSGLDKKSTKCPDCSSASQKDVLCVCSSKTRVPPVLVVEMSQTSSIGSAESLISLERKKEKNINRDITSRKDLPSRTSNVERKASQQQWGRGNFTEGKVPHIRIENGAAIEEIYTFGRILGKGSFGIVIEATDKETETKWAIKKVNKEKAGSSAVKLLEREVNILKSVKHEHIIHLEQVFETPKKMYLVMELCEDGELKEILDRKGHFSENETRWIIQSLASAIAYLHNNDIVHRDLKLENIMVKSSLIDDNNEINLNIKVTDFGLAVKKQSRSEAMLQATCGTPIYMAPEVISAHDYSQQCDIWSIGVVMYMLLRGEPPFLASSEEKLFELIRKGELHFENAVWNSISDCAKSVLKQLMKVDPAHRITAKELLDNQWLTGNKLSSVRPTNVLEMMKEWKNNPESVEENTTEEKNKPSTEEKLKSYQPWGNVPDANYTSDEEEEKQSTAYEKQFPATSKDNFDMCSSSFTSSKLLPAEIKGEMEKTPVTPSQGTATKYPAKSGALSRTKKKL
PD-1 reverse act – activators reversing PD-1 mediated T-cell inhibition; primary human CD4 T cells, PD-L1 beads, CellTiter-Glo 96 h; 29,000 tested, under 10 active; activation, % (no concentration beside the values); call rule not given here;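 also: 0% = median vehicle wells and 100% = positive control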
NOMO-1 viab – STK33 inhibitor candidate reducing NOMO-1 cell viability | inhibition, % (test concentration not listed) | NOMO-1 AML viability, CellTiter-Glo luminescence, 72 h | hit rate 7.5% among 37,000; in the data active = inhibition above about 80%; inconclusive = no clear call, values can overlap the other calls
* hit, by the source's call; ? = inconclusive; . = no result given.

SMILES | STK33 kin inh | PD-1 reverse act | NOMO-1 viab
CCC(C)C1NC(=O)C2CCCN2C(=O)C(CC(C)C)OC(=O)CCNC(=O)C(C)N(C)C(=O)C(C(C)C)N(C)C1=O (stereo not given) | -3.6 | 0.1 | 106.0*
CO[C@H](C)C(O)(C(=O)OCC1=CCN2CC[C@H](O)[C@@H]12)C(C)C (stereo not given in full) | -12.9 | . | -6.8
CNC(C)[C@H](O)c1ccccc1 (stereo not given in full) | -7.5 | . | 2.3
COc1cc2c(cc1O)C[C@H]1c3c(cc(O)c(OC)c3-2)CCN1C | -7.3 | . | 13.0
O=C1NC(=O)C(=C/C=C/c2ccccc2)C(=O)N1 | . | -8.6 | 112.6*
COC(=O)c1ccc(OP2(=O)COc3ccccc3OC2)cc1 | . | 1.2 | 5.6
c1ccc(CCCN2CCN(CCOC(c3ccccc3)c3ccccc3)CC2)cc1 | 2.7 | . | 104.4*
N[C@@H](Cc1ccc(N(CCCl)CCCl)cc1)C(=O)O | -0.1 | . | 111.5*
C[C@H](N)C(=O)N[C@@H](C)C(=O)N[C@@H](Cc1ccccc1)C(=O)CCl | 0.2 | . | 114.4*
COc1cc(C)c(Oc2cc(C)cc(O)c2)c(O)c1 | 1.8 | 1.7 | -3.5
C=CCC1(NCCc2ccccc2)CCCCC1 | . | -1.7 | 13.9
Oc1ccc(C2(c3ccc(O)cc3)CCCCC2)cc1 | . | -0.4 | 26.9
CCCN[C@@H]1CCc2c(OC)cccc2[C@@H]1C | 1.3 | . | 7.9
CC(O)CNCCNc1ccc([N+](=O)[O-])c2cccnc12 (stereo not given) | 0.5 | -2.8 | 13.3
C=CC(C)(C)[C@]12C=C(OC)C(=O)N3/C(=C/c4cnc[nH]4)C(=O)N[C@@]31N(OC)c1ccccc12 | 0.4 | -0.3 | 101.2*
CO[C@H]1[C@H](O)[C@H](O[C@H]2CC[C@]3(C)C4CC[C@]5(C)[C@H](C6=CC(=O)OC6)CC[C@]5(O)C4CC[C@@H]3C2)O[C@@H](C)[C@@H]1O[C@@H]1O[C@H](CO[C@@H]2O[C@H](CO)[C@@H](O)[C@H](O)[C@H]2O)[C@@H](O)[C@H](O)[C@H]1O (stereo not given in full) | -3.2 | -11.8 | 119.4*
COc1c2c(c(CC=C(C)C)c3oc(=O)c(-c4ccc(O)cc4)c(O)c13)OC(C)(C)C=C2 | -2.4 | . | 22.8
COc1cc2c(cc1OC)-c1c(oc3c4c(ccc3c1=O)OC(C(C)C)C4)CO2 (stereo not given) | -5.7 | . | 13.5
CO[C@@H]1[C@H](O)[C@@H](O[C@@H]2C[C@H]3CC[C@@H]4C(CC[C@]5(C)[C@@H](C6=CC(=O)OC6)CC[C@]45O)[C@@]3(C)[C@H](O)C2)O[C@H](C)[C@@H]1O[C@@H]1O[C@H](CO)[C@@H](O)[C@H](O)[C@H]1O (stereo not given in full) | -5.5 | -16.4 | 119.9*
O=C1CC=C2C3CC4N(CCC45c4ccccc4N1C25)C/C3=C/CO (stereo not given) | 3.1 | 0.5 | 6.7
c1ccc2c(c1)cc1ccc3cccc4ccc2c1c34 | 3.6 | . | 27.7
C[C@]1(C(=O)O)CCC[C@]2(C)c3cc(O)ccc3CC[C@@H]12 | 3.4 | . | .
CC(C)(C)C(=O)C(Oc1ccc(Cl)cc1)n1cncn1 (stereo not given) | -17.3 | . | 4.6
CC(CO)NC(=O)C1C=C2c3cccc4[nH]cc(c34)CC2N(C)C1 (stereo not given) | -6.3 | . | 14.9
Fc1ccc(C(OCCN2CCN(C/C=C/c3ccccc3)CC2)c2ccc(F)cc2)cc1 | -1.6 | . | 119.5*
SMILES | STK33 kin inh | PD-1 reverse act | NOMO-1 viab
CC(C)N1C(=O)c2ccccc2NS1(=O)=O | 1.8 | . | 3.3
CC(=O)O[C@H]1C[C@H](O[C@H]2[C@@H](O)C[C@H](O[C@H]3[C@@H](O)C[C@H](O[C@H]4CC[C@@]5(C)C(CCC6C5C[C@@H](O)[C@]5(C)[C@@H](C7=CC(=O)OC7)CC[C@]65O)C4)O[C@@H]3C)O[C@@H]2C)O[C@H](C)[C@H]1O[C@@H]1O[C@H](CO)[C@@H](O)[C@H](O)[C@H]1O (stereo not given in full) | -3.4 | . | 107.0*
COC1CC(OC2C(C)OC(OC3C(C)OC(OC4C(C)OC(O[C@H]5CC[C@@]6(C)C(=CC[C@]7(O)C6CC(OC(=O)c6ccccc6)[C@@]6(C)[C@]7(O)CC[C@@]6(O)C(C)=O)C5)CC4OC)CC3OC)CC2OC)OC(C)C1O (stereo not given in full) | -0.7 | -3.7 | 119.5*
Cc1ccc(C(C)C)cc1OP1(=O)COc2ccccc2OC1 | . | -0.3 | 31.8
CC(C)c1cc2c(cc1O)[C@@]1(C)C[C@@H](O)CC(C)(CO)C1CC2 (stereo not given in full) | -0.7 | 1.1 | 18.2
CC[C@@]1(O)C(=O)OCc2c1cc1n(c2=O)-c2cc3ccccc3nc2C1 | 2.4 | -14.0 | 142.5*
CC1(C)C2CC(=O)[C@]3(C)C(CC[C@@]4(C)[C@H](c5ccoc5)OC(=O)C5OC543)[C@@]2(C)[C@@H](O)C[C@H]1O (stereo not given in full) | 2.5 | . | -8.2
C/C=C\C(C)=C\[C@H](C)C(=O)C[C@H](O)CC1CC(=O)NC(=O)C1 | -7.9 | -0.2 | 77.4
NCC(CS(=O)(=O)O)c1ccc(Cl)cc1 (stereo not given) | 0.6 | . | -5.3
N#CC(C#N)=Cc1ccc(O)c(O)c1 | 0.2 | -1.5 | 36.0
COc1ccc(CN2CCN(CCO)CC2)c(OC)c1C | 0.2 | . | .
N#CC(C#N)=NNc1ccc(OC(F)(F)F)cc1 | 5.2 | -50.4 | 141.3*
COC(=O)CC1=C(C(=O)OC)C2(C(=O)Nc3ccccc32)C(C(=O)OC)=C(N)O1 (stereo not given) | . | -0.7 | 15.6
C=C[C@H]1CN2CC[C@H]1C[C@@H]2[C@H](O)c1ccnc2ccccc12 | 1.8 | . | -28.9
c1ccc2sc(C3(N4CCCCC4)CCCCC3)cc2c1 | 1.6 | . | 58.2
CC(C)(O)[C@H]1O[C@H]2CC[C@@]3(C)[C@@](O)(CC[C@H]4Cc5c([nH]c6ccccc56)[C@@]43C)C2=CC1=O | -8.8 | . | ?
CN1CCN(CC(=O)Nc2ccc([N+](=O)[O-])cc2C(=O)c2ccccc2)CC1 | 5.5 | . | 22.7
CC[C@@]12CCCN3CC[C@]4(c5cccc(OC)c5N(C(C)=O)[C@@H]4CC1)[C@H]32 | 1.4 | 1.5 | 21.6
